Assay results as given in the supplement of paper PMC6555819.

Experiments:
Assay in all cases: PBM binding z-score (relative to random genomic background probes); higher = stronger binding; sequences stand for … in GC…GCGATTGACAGCGTAGAATGAAGG
[1] = system: RARb homodimer (NR concentration 270 nM)
Summary of the method: (§1)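 Scanned fluorescence from custom Agilent 4×180K protein-binding microarrays was regression-normalized. Binding z-scores use random background probes as reference. Ligand-free nuclear receptor dimers were incubated on the arrays for 1 h and detected with antibodies against each partner (one per run).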

[2] = system: RARg:RXRa (NR concentration 270 nM, RXRa partner concentration 90 nM)
Summary of the method: as §1

[3] = system: RARg homodimer (NR concentration 270 nM)
Summary of the method: as §1

[4] = system: RXRa DBDmut IVT, anti-RXR (DBD mutation: RXRa K156A/R161A, NR concentration 90 nM)
Summary of the method: as §1

[5] = system: RXRa homodimer (NR concentration 180 nM)
Summary of the method: as §1

[6] = system: THRa:RXRa (NR concentration 90 nM, RXRa partner concentration 90 nM)
Summary of the method: as §1

[7] = system: THRa homodimer (NR concentration 90 nM)
Summary of the method: as §1

[8] = system: VDR homodimer (NR concentration 270 nM)
Summary of the method: as §1

Sequence | PBM binding z-score [1] | PBM binding z-score [2] | PBM binding z-score [3] | PBM binding z-score [4] | PBM binding z-score [5] | PBM binding z-score [6] | PBM binding z-score [7] | PBM binding z-score [8]
TCTATTAGTTGAAGGGAAACCGACGAGTCCGTTT | -0.0745 | -0.0691 | -0.0615 | 1.6 | 0.396 | -0.149 | 0.214 | 1.19
TCTATTAGTTGATTACGGCAACCGAAACAGCGGA | -0.0417 | 0.252 | 0.426 | 1.38 | 0.521 | 0.122 | 0.312 | 0.575
CCTAGCAGGTCAGGGTCACTCAAGCATTTCGCTT | 4.32 | 5.02 | 5.1 | 1.94 | 5.24 | 3.71 | 1.83 | 2.32
AGTCAAAGTTCAGGACGAGTTAACGTAAAGCACG | 3.1 | 4.4 | 4.71 | 2.71 | 3.19 | 2.57 | 0.422 | 2.59
AGAATGAGTTTATTAAGATCAGGGAATTGCGGTC | 0.079 | -0.0299 | 0.321 | 3.88 | 0.093 | 0.265 | 0.231 | 3.05
TCGAGTTGGTCACGGAGGTCACACACGACGGGTA | 4.47 | 4.77 | 4.81 | 1.32 | 4.92 | 3.77 | 2.24 | 3.52
CCTGCTAGGTCAATGGTCAGCGAAAGCAGCTCGC | 2.63 | 3.65 | 4.18 | 1.73 | 2.11 | 2.32 | 0.558 | -0.0463
